Measured values reported in PubChem BioAssay AID1259351 (ICCB-Longwood Screening Facility, Harvard Medical School, 2017).
The list shows a part of the results. Calls of active or inactive are those of the source.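 How the source made its calls: active means inhibition score at or above a set limit, where the score is 100 minus the three-replicate mean percent of control signal; inactive means the rest.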

The compounds below were run against Guanine nucleotide-binding protein G(i) subunit alpha-3 (Homo sapiens) (UniProt P08754) (assay: inhibitors of GIV binding to Galpha-i3, confirmation, orthogonal assay for GIV-Galpha-i inhibitor project, biochemical, AlphaScreen, His-GIV, GST-Galphai3 (AID 1259351)). Conditions: purified proteins, 90 min, at 100 µM, active compounds read low.

Row | SMILES | AlphaScreen counts
1 | O=C(NN=c1c(=O)c2ccccc2c1=O)c1ccncc1 | 28200 (inactive)
2 | O=C(O)c1c2ccccc2[nH]c2c1oc1cc(=O)ccc12 | 19100 (active)
3 | COC(=O)Cn1nc2c(-c3nc(-c4ccc(Cl)cc4)no3)cccn2c1=O | 27400 (inactive)
4 | Cc1ccc(NC(=O)c2nc[nH]c2C(=O)N2CCCCC2)c(C(=O)c2ccccc2)c1 | 27800 (inactive)
5 | COc1ccccc1CNc1ncc2nc(-c3ccccc3)oc2n1 | 40200 (inactive)
6 | COc1ccc(Nc2cc(C(=O)NCCCN(C)c3ccccc3)c3ccccc3n2)c(OC)c1 | 33800 (inactive)
7 | CCOc1cc(/C=C2/C(=O)N(c3nn[nH]n3)N=C2C)cc(Cl)c1OCC | 1950 (active)
8 | COC1=C(N2CCOCC2)C(=O)c2ccccc2C1=O | 29700 (active)
9 | CC1=NOC(=O)C1C(c1cccc(Br)c1)c1c(C)[nH]n(-c2ccccc2)c1=O (centres undefined) | 2770 (active)
10 | N#CSc1cc(SC#N)c(N)nc1N | 24300 (active)
11 | Cc1ccc(C(=O)N2CCc3cc(CNC(=O)c4ccc(Br)cc4)ccc32)cc1 | 29400 (inactive)
12 | CCOC(=O)C1=C(C)N(c2ccc(OC)cc2)C(=O)/C1=C\c1ccco1 | 21400 (active)
13 | CCOC(=O)c1nc2cc(C)c(C)cc2nc1NC1CCCCC1 | 38900 (inactive)
14 | CC(=O)Oc1cccc2c1C(=O)C=CC2=O | 35600 (inactive)
15 | Cc1ccc(N2C(=O)/C(=C/c3ccc(OCC(=O)O)c(Br)c3)C(=O)NC2=S)cc1 | 6910 (active)
16 | N#CC(C#N)=C(C#N)/C=C/n1c2ccccc2c2ccccc21 | 4560 (active)
17 | COc1ccccc1N1C(=O)/C(=C/c2ccc(Cl)cc2)C=C1c1ccccc1 | 45900 (inactive)
18 | Cc1nn(-c2ccccc2)c2sc(-c3noc(-c4ccccc4F)n3)cc12 | 31800 (inactive)
19 | O=C(O)c1cc(NS(=O)(=O)c2ccc3c(c2)CCCC3)cnc1N1CCOCC1 | 28400 (inactive)
20 | O=C(O)CCC(C(=O)O)N1C(=O)/C(=C\c2ccco2)SC1=S (centres undefined) | 2280 (active)
21 | CC(=O)Nc1ccc(Nc2c3c4c(cccc4[nH]c2=O)C(=O)c2ccccc2-3)cc1 | 27100 (inactive)
22 | Cn1cccc1/C=C1\C(=O)NC(=S)N(c2ccccc2)C1=O | 799 (active)
23 | COc1ccc(N=Nc2c(-c3ccc(OC)cc3)[nH]oc2=O)cc1 | 54000 (inactive)
24 | CCC(=O)N1CCc2cc(N3CC(C(=O)N4CCN(C(C)C)CC4)CC3=O)ccc21 (centres undefined) | 27700 (inactive)
